Assays:
Experiment in all cases: DAPPL (digital affinity profiling via proximity ligation, sequencing); 10 mM Tris-HCl pH 7.5, 50 mM NaCl, 1 mM DTT, 4% glycerol, room temperature, 30 min; GST-TFs on glutathione beads, 16-mer random dsDNA library, 0.1% formaldehyde crosslink after washing; high values mean tight binding
Conditions in all cases: protein: recombinant; tags: N-terminal GST; dsDNA, one strand shown
FLI1 = biological target: T1, FLI1 (Homo sapiens, UniProt Q01543 1-452)
T1 sequence: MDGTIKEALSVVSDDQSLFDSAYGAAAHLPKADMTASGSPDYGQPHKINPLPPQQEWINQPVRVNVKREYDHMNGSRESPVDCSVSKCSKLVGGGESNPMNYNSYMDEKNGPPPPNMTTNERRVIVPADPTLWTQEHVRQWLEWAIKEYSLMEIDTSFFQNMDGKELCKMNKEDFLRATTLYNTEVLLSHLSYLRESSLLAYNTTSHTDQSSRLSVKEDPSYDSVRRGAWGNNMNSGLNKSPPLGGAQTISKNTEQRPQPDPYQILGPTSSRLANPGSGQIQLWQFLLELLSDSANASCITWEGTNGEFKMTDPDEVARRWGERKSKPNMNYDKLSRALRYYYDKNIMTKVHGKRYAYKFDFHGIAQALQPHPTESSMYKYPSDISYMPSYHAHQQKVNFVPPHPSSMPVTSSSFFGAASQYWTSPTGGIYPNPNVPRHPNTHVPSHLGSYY
In short: (§1)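 After expression in yeast as GST fusions, human transcription factors were bound to glutathione beads, DNA-barcoded and mixed with a tag-only sample. The pools were incubated with 200 nmole of a 16-mer random double-stranded DNA library in Tris/NaCl/DTT/glycerol buffer (30 min, room temperature), washed and crosslinked with 0.1% formaldehyde. Proximity ligation with BsaI/T4 ligase ran for 1 h at 37 °C, before PCR amplification and sequencing on an Illumina NextSeq500. Binding signal is a hexamer's read frequency for a factor divided by its frequency for the tag-only sample.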

ELK1 = biological target: T2, ELK1 (Homo sapiens, UniProt P19419 1-428)
T2 sequence: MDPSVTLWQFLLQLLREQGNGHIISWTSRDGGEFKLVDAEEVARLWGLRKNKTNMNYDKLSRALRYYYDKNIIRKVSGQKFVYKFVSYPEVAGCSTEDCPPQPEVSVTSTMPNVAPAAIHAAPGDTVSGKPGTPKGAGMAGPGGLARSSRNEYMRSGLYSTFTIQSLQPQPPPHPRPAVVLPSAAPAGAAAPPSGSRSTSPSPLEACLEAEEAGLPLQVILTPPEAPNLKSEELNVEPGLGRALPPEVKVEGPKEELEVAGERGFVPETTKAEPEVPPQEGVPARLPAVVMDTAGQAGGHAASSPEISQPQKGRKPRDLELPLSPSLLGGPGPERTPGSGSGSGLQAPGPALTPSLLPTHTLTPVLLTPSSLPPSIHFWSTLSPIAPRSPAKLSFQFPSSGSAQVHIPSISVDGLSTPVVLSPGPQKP
In short: as §1

GABPA = biological target: T3, GABPA (Homo sapiens, UniProt Q06546 1-454)
T3 sequence: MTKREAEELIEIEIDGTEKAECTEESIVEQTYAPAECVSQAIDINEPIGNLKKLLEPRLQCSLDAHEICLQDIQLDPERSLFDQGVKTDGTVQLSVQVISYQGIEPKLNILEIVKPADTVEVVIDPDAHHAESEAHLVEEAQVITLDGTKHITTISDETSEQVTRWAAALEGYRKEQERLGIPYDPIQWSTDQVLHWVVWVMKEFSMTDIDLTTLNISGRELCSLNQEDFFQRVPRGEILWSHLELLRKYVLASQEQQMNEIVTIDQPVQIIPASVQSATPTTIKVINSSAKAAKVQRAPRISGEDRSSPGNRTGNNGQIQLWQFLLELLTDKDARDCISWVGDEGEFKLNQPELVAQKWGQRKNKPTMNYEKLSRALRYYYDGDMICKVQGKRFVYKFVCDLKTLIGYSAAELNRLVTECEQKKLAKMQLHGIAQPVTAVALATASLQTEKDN
In short: as §1

ERG = biological target: T4, ERG (Homo sapiens, UniProt P11308 1-479)
T4 sequence: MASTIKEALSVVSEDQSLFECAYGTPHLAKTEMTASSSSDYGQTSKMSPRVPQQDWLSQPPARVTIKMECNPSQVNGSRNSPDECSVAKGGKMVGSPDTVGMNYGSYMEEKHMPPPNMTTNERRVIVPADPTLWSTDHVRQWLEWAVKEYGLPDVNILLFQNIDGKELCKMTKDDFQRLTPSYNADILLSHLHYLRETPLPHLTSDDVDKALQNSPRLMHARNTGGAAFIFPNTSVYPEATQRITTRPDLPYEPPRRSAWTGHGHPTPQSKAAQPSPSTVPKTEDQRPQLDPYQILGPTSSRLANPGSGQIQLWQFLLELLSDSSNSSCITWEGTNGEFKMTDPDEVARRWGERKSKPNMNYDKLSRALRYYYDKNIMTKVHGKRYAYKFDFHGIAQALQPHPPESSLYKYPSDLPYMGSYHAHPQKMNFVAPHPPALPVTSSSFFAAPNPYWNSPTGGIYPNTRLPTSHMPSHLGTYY
In short: as §1

ELF1 = ELF1 (Homo sapiens, UniProt P32519 1-619)
ELF1, sequence (P32519 whole entry): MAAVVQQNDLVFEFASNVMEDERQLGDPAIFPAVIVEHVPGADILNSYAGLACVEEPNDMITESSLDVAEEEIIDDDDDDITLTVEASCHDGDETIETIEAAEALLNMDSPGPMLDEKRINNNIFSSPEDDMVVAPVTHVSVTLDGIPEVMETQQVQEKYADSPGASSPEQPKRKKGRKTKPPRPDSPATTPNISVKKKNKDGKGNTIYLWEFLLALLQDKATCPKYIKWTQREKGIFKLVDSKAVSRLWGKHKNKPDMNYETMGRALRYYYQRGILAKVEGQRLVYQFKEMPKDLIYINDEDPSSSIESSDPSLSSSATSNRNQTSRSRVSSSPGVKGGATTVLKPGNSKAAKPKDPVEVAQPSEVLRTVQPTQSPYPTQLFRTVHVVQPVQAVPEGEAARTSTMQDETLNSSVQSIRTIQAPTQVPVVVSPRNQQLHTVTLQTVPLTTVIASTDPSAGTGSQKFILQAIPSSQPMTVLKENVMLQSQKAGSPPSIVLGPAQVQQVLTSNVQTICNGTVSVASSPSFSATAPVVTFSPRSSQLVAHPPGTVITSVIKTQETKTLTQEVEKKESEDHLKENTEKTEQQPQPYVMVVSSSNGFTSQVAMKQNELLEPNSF
In short: as §1

EHF = biological target: T5, EHF (Homo sapiens, UniProt Q9NZC4 1-300)
T5 sequence: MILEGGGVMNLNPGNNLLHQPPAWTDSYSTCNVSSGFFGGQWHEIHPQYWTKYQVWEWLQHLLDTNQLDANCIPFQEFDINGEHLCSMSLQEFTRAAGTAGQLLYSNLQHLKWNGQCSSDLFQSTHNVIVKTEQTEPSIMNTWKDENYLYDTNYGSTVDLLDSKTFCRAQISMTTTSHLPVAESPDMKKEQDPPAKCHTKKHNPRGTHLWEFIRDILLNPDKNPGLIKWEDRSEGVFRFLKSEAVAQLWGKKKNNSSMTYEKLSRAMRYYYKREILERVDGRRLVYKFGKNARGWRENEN
In short: as §1

SPI1 = SPI1 (Homo sapiens, UniProt P17947 1-270)
In short: as §1

SPIB = SPIB (Homo sapiens, UniProt Q01892 1-262)
SPIB, sequence (Q01892 whole entry): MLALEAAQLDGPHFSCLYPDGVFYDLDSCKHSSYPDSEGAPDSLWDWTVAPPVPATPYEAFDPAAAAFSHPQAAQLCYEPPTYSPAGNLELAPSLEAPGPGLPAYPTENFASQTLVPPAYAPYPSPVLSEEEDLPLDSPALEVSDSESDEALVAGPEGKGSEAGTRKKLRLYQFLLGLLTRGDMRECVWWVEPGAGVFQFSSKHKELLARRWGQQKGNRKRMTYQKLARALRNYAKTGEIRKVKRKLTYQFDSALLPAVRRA
In short: as §1

ELK3 = biological target: T6, ELK3 (Homo sapiens, UniProt P41970 1-407)
T6 sequence: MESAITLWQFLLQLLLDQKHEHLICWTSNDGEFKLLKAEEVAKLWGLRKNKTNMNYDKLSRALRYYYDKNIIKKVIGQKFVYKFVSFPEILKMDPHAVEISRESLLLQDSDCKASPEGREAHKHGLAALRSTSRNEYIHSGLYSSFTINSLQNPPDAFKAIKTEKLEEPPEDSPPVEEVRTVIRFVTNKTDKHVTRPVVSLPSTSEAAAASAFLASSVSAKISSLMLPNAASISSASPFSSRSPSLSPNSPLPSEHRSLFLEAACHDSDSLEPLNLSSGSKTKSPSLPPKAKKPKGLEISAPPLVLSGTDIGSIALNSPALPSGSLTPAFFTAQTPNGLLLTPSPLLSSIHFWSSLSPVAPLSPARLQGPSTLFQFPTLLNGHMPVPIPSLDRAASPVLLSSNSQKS
In short: as §1

FEV = biological target: T7, FEV (Homo sapiens, UniProt Q99581 1-238)
T7 sequence: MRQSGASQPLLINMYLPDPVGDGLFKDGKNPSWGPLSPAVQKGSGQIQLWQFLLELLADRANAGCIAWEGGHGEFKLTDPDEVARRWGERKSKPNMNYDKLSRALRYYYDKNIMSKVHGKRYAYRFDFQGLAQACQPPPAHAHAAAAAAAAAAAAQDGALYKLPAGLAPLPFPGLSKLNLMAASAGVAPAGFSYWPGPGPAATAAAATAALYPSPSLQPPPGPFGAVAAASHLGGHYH
In short: as §1

ETV5 = ETV5 (Homo sapiens, UniProt P41161 1-510)
ETV5, sequence (P41161 whole entry): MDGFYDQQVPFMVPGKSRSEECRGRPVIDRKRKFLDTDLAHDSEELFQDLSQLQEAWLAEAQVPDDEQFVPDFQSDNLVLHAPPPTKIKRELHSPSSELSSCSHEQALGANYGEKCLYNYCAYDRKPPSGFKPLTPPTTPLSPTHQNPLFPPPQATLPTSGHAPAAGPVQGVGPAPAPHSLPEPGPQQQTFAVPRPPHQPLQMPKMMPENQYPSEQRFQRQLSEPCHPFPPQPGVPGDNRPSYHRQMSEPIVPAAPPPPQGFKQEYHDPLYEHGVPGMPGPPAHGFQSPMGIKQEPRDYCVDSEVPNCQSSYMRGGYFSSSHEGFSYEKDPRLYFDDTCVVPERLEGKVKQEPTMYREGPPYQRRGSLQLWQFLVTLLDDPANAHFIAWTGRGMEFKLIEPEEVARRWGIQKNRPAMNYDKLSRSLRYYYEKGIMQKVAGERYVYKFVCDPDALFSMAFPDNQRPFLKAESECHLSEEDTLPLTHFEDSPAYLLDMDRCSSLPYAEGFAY
In short: as §1

SPIC = biological target: T8, SPIC (Homo sapiens, UniProt Q8N5J4 1-248)
T8 sequence: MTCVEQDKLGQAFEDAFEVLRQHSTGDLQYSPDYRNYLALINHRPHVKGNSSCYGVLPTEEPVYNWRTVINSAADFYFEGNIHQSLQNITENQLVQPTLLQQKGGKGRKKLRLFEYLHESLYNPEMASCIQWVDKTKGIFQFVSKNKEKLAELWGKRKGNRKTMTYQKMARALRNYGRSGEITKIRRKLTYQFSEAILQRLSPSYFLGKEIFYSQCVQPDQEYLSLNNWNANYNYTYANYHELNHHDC
In short: as §1

ELF4 = ELF4 (Homo sapiens, UniProt Q99607 1-663)
ELF4, sequence (Q99607 whole entry): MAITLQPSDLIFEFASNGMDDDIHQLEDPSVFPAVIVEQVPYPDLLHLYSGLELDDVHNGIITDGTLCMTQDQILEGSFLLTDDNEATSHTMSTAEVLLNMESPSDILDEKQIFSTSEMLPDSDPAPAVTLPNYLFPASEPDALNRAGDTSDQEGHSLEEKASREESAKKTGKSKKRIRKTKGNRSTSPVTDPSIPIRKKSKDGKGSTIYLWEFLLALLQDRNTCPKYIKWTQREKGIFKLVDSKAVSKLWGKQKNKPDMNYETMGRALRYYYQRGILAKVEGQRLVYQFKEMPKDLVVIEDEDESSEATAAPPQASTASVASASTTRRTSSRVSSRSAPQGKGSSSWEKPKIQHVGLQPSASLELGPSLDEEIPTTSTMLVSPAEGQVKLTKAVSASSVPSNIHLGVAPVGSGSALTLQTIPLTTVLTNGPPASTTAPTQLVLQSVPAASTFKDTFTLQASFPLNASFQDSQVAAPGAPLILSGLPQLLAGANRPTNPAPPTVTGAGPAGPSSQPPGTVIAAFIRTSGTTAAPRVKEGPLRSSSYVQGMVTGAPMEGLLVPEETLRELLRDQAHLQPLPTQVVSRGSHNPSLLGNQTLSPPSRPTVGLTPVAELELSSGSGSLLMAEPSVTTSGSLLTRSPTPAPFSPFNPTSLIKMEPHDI
In short: as §1

ELK4 = biological target: T9, ELK4 (Homo sapiens, UniProt P28324-2 1-405)
T9 sequence: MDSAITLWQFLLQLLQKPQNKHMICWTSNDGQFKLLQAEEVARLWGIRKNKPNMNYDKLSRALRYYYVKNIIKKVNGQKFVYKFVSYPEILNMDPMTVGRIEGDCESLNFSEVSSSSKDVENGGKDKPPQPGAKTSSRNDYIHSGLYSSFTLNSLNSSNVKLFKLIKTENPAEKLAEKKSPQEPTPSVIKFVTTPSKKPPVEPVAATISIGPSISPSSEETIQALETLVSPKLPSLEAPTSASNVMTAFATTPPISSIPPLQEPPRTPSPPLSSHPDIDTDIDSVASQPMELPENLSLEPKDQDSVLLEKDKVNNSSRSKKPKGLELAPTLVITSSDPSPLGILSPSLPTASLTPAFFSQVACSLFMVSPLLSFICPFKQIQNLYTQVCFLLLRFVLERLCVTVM
In short: as §1

ETV2 = biological target: T10, ETV2 (Homo sapiens, UniProt O00321 1-342)
T10 sequence: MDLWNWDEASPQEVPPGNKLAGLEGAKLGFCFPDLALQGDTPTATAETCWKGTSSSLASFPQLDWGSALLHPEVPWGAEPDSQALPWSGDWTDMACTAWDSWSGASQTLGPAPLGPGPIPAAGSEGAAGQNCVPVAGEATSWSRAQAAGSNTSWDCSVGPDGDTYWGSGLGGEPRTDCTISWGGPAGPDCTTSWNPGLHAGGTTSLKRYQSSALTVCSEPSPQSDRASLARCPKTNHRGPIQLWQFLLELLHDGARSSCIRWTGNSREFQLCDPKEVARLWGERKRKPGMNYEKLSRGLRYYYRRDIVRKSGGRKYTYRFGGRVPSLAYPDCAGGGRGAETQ
In short: as §1

ELF3 = biological target: T11, ELF3 (Homo sapiens, UniProt P78545 1-371)
T11 sequence: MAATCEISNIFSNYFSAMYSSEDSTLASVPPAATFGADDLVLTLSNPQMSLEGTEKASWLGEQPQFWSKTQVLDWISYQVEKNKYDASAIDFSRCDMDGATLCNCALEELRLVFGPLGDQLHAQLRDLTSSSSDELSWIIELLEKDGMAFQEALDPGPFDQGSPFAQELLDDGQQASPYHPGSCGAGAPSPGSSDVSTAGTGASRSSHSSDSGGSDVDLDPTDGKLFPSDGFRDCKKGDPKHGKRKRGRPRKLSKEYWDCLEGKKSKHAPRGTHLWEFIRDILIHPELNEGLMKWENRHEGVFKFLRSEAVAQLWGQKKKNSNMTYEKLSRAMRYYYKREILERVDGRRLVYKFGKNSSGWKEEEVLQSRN
In short: as §1

ETV1 = ETV1 (Homo sapiens, UniProt P50549 1-477)
ETV1, sequence (P50549 whole entry): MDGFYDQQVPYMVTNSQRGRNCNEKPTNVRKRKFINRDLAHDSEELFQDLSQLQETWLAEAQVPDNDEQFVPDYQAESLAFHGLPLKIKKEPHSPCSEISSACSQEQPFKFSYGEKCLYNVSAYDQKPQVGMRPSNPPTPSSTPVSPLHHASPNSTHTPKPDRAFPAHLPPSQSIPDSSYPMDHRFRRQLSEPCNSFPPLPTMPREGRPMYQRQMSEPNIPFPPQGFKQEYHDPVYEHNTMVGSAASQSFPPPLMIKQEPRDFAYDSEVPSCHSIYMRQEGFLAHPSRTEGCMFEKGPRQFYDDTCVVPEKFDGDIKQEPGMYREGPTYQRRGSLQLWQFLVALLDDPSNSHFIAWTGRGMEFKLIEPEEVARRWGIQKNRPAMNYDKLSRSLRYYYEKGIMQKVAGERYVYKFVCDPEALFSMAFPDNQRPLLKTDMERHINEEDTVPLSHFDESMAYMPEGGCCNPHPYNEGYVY
In short: as §1

| Sequence | binding signal (FLI1) | binding signal (ELK1) | binding signal (GABPA) | binding signal (ERG) | binding signal (ELF1) | binding signal (EHF) | binding signal (SPI1) | binding signal (SPIB) | binding signal (ELK3) | binding signal (FEV) | binding signal (ETV5) | binding signal (SPIC) | binding signal (ELF4) | binding signal (ELK4) | binding signal (ETV2) | binding signal (ELF3) | binding signal (ETV1) |
| --- | --- | --- | --- | --- | --- | --- | --- | --- | --- | --- | --- | --- | --- | --- | --- | --- | --- |
| CATTCA | 1.17 fold enrichment (6-mer frequency, TF over GST control) | 1.14 fold enrichment (6-mer frequency, TF over GST control) | 1.1 fold enrichment (6-mer frequency, TF over GST control) | 1.17 fold enrichment (6-mer frequency, TF over GST control) | 1.13 fold enrichment (6-mer frequency, TF over GST control) | 1.05 fold enrichment (6-mer frequency, TF over GST control) | 1.07 fold enrichment (6-mer frequency, TF over GST control) | 1.12 fold enrichment (6-mer frequency, TF over GST control) | 1.16 fold enrichment (6-mer frequency, TF over GST control) | 1.01 fold enrichment (6-mer frequency, TF over GST control) | 1.12 fold enrichment (6-mer frequency, TF over GST control) | 1.01 fold enrichment (6-mer frequency, TF over GST control) | 1.11 fold enrichment (6-mer frequency, TF over GST control) | 1.09 fold enrichment (6-mer frequency, TF over GST control) | 1.03 fold enrichment (6-mer frequency, TF over GST control) | 1.06 fold enrichment (6-mer frequency, TF over GST control) | 1.15 fold enrichment (6-mer frequency, TF over GST control) |
| CGCTAC | 1.24 fold enrichment (6-mer frequency, TF over GST control) | 1.23 fold enrichment (6-mer frequency, TF over GST control) | 1.25 fold enrichment (6-mer frequency, TF over GST control) | 1.24 fold enrichment (6-mer frequency, TF over GST control) | 1.2 fold enrichment (6-mer frequency, TF over GST control) | 1.13 fold enrichment (6-mer frequency, TF over GST control) | 1.16 fold enrichment (6-mer frequency, TF over GST control) | 1.13 fold enrichment (6-mer frequency, TF over GST control) | 1.28 fold enrichment (6-mer frequency, TF over GST control) | 1.18 fold enrichment (6-mer frequency, TF over GST control) | 1.15 fold enrichment (6-mer frequency, TF over GST control) | 1.18 fold enrichment (6-mer frequency, TF over GST control) | 1.24 fold enrichment (6-mer frequency, TF over GST control) | 1.2 fold enrichment (6-mer frequency, TF over GST control) | 1.25 fold enrichment (6-mer frequency, TF over GST control) | 1.24 fold enrichment (6-mer frequency, TF over GST control) | 1.27 fold enrichment (6-mer frequency, TF over GST control) |

Reference: publication PMC7862700, “An all-to-all approach to the identification of sequence-specific readers for epigenetic DNA modifications on cytosine”
